# Measured values as given in PubChem BioAssay AID624464 (National Center for Advancing Translational Sciences (NCATS), 2012).
# In all, about 360,000 compounds went through this assay and about 810 (0.23%) were called active. Many of the other results were omitted from the sample, so actives are more common in it than they were. Values without a mark were called inactive. No stated cut-off is given here; in the data, active means potentiation above about 50%; inconclusive means mostly about 30% to 49%; inactive means weaker than that.
# Target: D(2) dopamine receptor (Homo sapiens) (UniProt P14416)
# Test: Beta-Arrestin HTS for Positive Allosteric Modulators of the Human D2 Dopamine Receptor: Potentiators
# Conditions: DiscoveRx D2 beta-arrestin cells, luminescence, 90 min; stronger effect = higher value; 100% = 57 uM dopamine signal
# Excerpt: There is great interest in identifying small molecule ligands for G-protein coupled receptors (GPCRs) as nearly 50% of all FDA-approved drugs target these important receptor proteins. […] Amongst the dopamine receptors (DARs), the D2 is arguably one of the most validated drug targets in neurology and psychiatry. For instance, all receptor-based antiparkinsonian drugs primarily work via stimulating the D2 DAR, whereas all FDA-approved antipsychotic agents are antagonists of this receptor. The D2 DAR is also therapeutically targeted in other disorders such as restless legs syndrome, tardive dyskinesia, Tourette's syndrome, and hyperprolactinemia.
# To this end, a miniaturized qHTS screen was developed to be screened against the Molecular Libraries Small Molecule Repository (MLSMR). This assay seeks to identify potentiators against the D2 DAR.
# NIH Molecular Libraries Probe Production Network [MLPCN]
# NIH Chemical Genomics Center [NCGC]
# PI Name: David Sibley, National Institutes of Neurological Disorders and Stroke
# DiscoveRx D2 cells were thawed from frozen stock and seeded at 2,100 cells/ 3 uL/well media (DiscoveRx Plating Reagent 2) with MultiDrop Combi dispenser (Thermo Scientific, Logan, UT) onto white tissue culture treated 1536-well Aurora plates (Brooks Automation, Chelmsford, MA) and allowed to attach overnight at 37 deg C, 5% CO2. Next, 23 nL/well of compound solutions in DMSO were added with a pintool transfer (Kalypsis, San Diego, CA). As the positive control, 1 uL/well dopamine (EC100, 57 uM final concentration) diluted in buffer (HBSS + 10 mM HEPES + SMB + 0.1 %Tween-20) was dispensed to 1 column of each plate. EC20 (Dopamine at 50 nM final concentration) was dispensed to the rest of the plate except columns 1 &2 which were used as negative control (EC=0, buffer only), 1 uL/well as well. The cells were stimulated by compounds and dopamine for 90 minutes at 37 deg C, 5% CO2, after which 1.5 uL/well of DiscoveRx detection reagent was added with BioRAPTR FRD dispenser. The detection reagent was prepared by mixing of Galacton Star Substrate, Emerald II solution and PathHunter buffer (supplied by the assay kit) together at 1:5:19 proportion accordingly just prior to dispensing. The plates were incubated at ambient temperature for 1 hour and then the luminescent signal was read on ViewLux plate reader (PerkinElmer, Waltham, MA).
# Chain of D(2) dopamine receptor (Homo sapiens) (P14416 whole entry, looked up): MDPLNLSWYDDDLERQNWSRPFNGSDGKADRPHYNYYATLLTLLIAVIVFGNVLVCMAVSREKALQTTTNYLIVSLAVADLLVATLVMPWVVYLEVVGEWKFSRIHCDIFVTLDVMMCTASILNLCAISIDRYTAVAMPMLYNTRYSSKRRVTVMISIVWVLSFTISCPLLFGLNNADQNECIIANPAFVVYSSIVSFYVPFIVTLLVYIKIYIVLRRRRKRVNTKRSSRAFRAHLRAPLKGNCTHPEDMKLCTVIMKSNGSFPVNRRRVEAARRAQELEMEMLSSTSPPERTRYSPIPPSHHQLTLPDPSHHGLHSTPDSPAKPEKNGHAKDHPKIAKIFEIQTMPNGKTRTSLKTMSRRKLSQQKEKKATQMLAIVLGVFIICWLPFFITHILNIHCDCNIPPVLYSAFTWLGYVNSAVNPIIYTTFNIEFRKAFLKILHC
row,SMILES,potentiation
1,O=C(c1cccnc1)N(Cc1ccccc1)C(=O)c1cccnc1,-3.67%
2,COc1ccccc1C(=O)Nc1ccc(OCc2nnc3c4ccccc4c(C)nn23)cc1,9.9%
3,CC(OC(=O)c1ccccc1NCCO)C(=O)Nc1ccnn1C(C)C (stereo unspecified),-3.07%
4,CCOCC(=O)Nc1ncc(S(=O)(=O)c2ccc([N+](=O)[O-])cc2)s1,24.1%
5,N#C/C(=C\c1ccccc1C(F)(F)F)C(=O)Nc1ccccc1F,57.7% (active)
6,CC1(C)C(=O)CCC2(C)C1=CCC1C2C(=O)CC2(C)C1CCC2(O)C(=O)CO (stereo unspecified),-30.8%
7,Cc1ccc2c(c1)C(O)(CC(=O)c1cccnc1)C(=O)N2 (stereo unspecified),-30%
8,CC(C)(C)C1CCc2c(sc3nc(SCC(N)=O)nc(N)c23)C1 (stereo unspecified),58.8% (active)
9,COCCCNC(=O)Cn1c(=O)n(Cc2ccccc2Cl)c(=O)c2cc(OC)c(OC)cc21,-14.1%
10,Cn1cc(/C=C/C(=O)N2CCCC(C(=O)c3ccc(C(F)(F)F)cc3)C2)cn1 (stereo unspecified),-1.59%
11,COc1cccc(-c2cnc(OC(C)(C)C)nc2OC(C)(C)C)c1,-5.2%
12,Nc1ccc(-n2nncc2-c2ccco2)cc1,-3.62%
13,CC1(C)NC(=O)N(CC(=O)Nc2cc(C(F)(F)F)cc(C(F)(F)F)c2)C1=O,1.66%
14,CSc1ncnc2c1ncn2CC(=O)C1CCC2C3CCC4=CC(=O)CCC4(C)C3CCC12C (stereo unspecified),-2.03%
15,Cc1cccnc1NC(=O)CSc1nnc(COc2ccc(C(C)C)cc2)n1C,-13.7%
16,Cc1c2cn[nH]c(=O)c2c(C)n1Cc1ccc(F)cc1,-5.05%
17,O=C1Nc2ccc(Br)cc2/C1=N/N=C/C1=C(N2CCOCC2)C(=C\c2ccccc2)/CC1,-26.8%
18,CC1(C)CC(=O)C=C(NCCN2CCNCC2)C1,-7.29%
19,CCCN(CCc1ccccc1)C1CCc2c(O)cccc2C1 (stereo unspecified),99% (active)
20,O=C(Nc1ccnn1C1CCN(C/C=C/c2ccc(F)cc2)CC1)C1CCCC1,-11%
21,Nc1nc(SCC(=O)NCCN2CCOCC2)nc2sc3c(c12)CCC3,-8.51%
22,NC1=NC(c2ccc([N+](=O)[O-])cc2)N(c2ccc(F)cc2)C(N)=N1 (stereo unspecified),0.113%
23,CC(=O)NC1=NC(=O)CS1,-7.96%
24,COc1ccc(S(=O)(=O)N2CCN(CC(=O)N3CCOCC3)CC2)cc1OC,-5.65%
25,N/C(=N\OC(=O)N1c2ccccc2Sc2ccccc21)c1ccc(Br)cc1,86.3% (active)
26,CC(C)(C)C(=O)OCc1nc(-c2ccc(O)c(O)c2)cs1,70.4% (active)
